# In PubChem BioAssay AID504336 (NMMLSC, 2011):
# Where “and” joins values, the source holds several entries; their conditions need not be identical. Equal entries are not always repeated. Values without a mark were called inactive.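 Rule for the calls: active = compounds whose GFP signal falls below 65% of the DMSO control level; inconclusive = fewer than 70 yeast cells counted in the well; inactive = the rest.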
# Assay: TOR branch reporter RPL19A-GFP response – cell-based, S. cerevisiae, third cherry pick, flow cytometry, confirmation (AID 504336);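 note: median GFP fluorescence of all gated yeast cells by flow cytometry; ratio of well median fluorescence to plate mean of DMSO wells with DMSO = 100%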
# Settings: S. cerevisiae RPL19A-GFP strain, 3 h, at 10 µM, stronger effect = lower value
row,SMILES,GFP response relative to DMSO
1,COc1cccc2c(O)cc(=O)n(C)c12,99.6%
2,CCOC(=O)CS(=O)(=O)c1nc(-c2ccccc2)cc(C(F)(F)F)n1,93.1%
3,Cc1cc(C)c2ccc(N)nc2c1O,101%
4,Cc1cccc(N/C=C/C(=O)c2ccc(Cl)cc2)c1,99.6%
5,COc1cc(=O)n(C)c2c(O)cccc12,101%
6,Nc1cc(C(=O)O)c(N)c2c1C(=O)c1ccccc1C2=O,98.5%
7,COc1cccc(OCc2cc(C(=O)N3CCN(C)C(c4ccccc4)C3)no2)c1 (centres undefined),96.5%
8,Nc1c(C(=O)O)ccc2c1C(=O)c1ccccc1C2=O,101%
9,Oc1c(Br)cc(Br)c2cccnc12,88.3%
10,COc1cccc2c(=O)c(C(=O)O)c[nH]c12,98.3%
11,CN1CCN(C(=O)c2cc(COc3ccc(F)cc3Cl)on2)CC1c1ccccc1 (centres undefined),100%
12,CCN(CC)C(=O)Oc1cc(=O)n(C)c2ccccc12,99.8%
13,COc1ccccc1-c1cc(C(F)(F)F)nc(S(=O)(=O)CCCC(=O)NC(C)C)n1,94.4% and 99.1%
14,O=C(Nc1cccc2ccccc12)ON=C1CCCCC1,101%
15,CC(=O)Nc1ccc(-c2nc3cc(Cl)ccc3o2)cc1,99.3%
16,O=C(O)c1ccccc1-c1ccccc1C(=O)Nc1ccc(-c2nc3cc(Cl)ccc3o2)cc1,98.5%
17,CC(=O)C(Cl)C(=O)Nc1ccccc1 (centres undefined),98.8%
18,O=C(Nc1cccc(Cl)c1)ON=C1c2ccccc2-c2ccccc21,102%
19,Cc1ccc(C(=O)/C=C/Nc2cccc(O)c2)cc1,101%
20,CC1=CN2C(=N)/C(=C/c3ccco3)C(=O)N=C2S1,106%

row,SMILES,GFP response relative to DMSO
1,COc1cccc(N/C(C)=C/C(=O)c2ccc(Br)cc2)c1,101%
2,O=C(Nc1nc(-c2ccccn2)cs1)c1ccccc1-n1cnnn1,98.8%
3,C[n+]1cccc2c(Br)ccc([O-])c21,101%
4,Cc1nc2c(O)cccc2cc1CO,102%
5,O=C(N/N=C/c1ccccc1F)c1cccc2ccccc12,100%
6,Cc1ccc(-c2cc(C(F)F)nc(S(C)(=O)=O)n2)cc1,96.2%
7,Cn1cccc1C(=O)Nc1nc(-c2ccccn2)cs1,102%
8,Cc1cc(C)c2ccc(C(=O)O)nc2c1O,98.5%
9,COC(=O)c1cc(=O)c2cccc(OC)c2[nH]1,101%
10,COc1cccc(NC(=O)CC(C)=O)c1,99.1%
11,COCCCNc1nc(N)c([N+](=O)[O-])c(Nc2ccccc2OC)n1,99.1%
12,OCCNc1ncnc2ccc(Br)cc12,99.8%
13,CCN(CC)C(=O)Oc1ccnc2cc(Cl)ccc12,103%
14,COc1ccc(NC(=O)O/N=C2/CCCc3ccc(OC)cc32)cc1,104%
15,CCC(C)Nc1nc(N)c([N+](=O)[O-])c(Nc2cc(OC)ccc2OC)n1 (centres undefined),96.5%
16,C=CCNc1ncnc2ccc(Br)cc12,99.3%
17,Cc1ccc2nc(-c3ccc(NC(=O)c4cccnc4)cc3)oc2c1,97.2%
18,CS(=O)(=O)c1nc(-c2ccc(F)cc2)cc(C(F)(F)F)n1,97.8%
19,CCc1sc(C(=O)Nc2nc(-c3ccccn3)cs2)cc1C,101%
